# Results: PubChem BioAssay AID1259421 (Broad Institute, 2018)
# Where “and” joins values, the source holds several entries; their conditions need not be identical. Equal values may be shown once. The whole screen tested about 6,400 compounds, of which about 610 (9.5%) were called active. Cut-off read from the data, not from the text of the source: active = activity change below about -70%; inconclusive = no clear call, values can overlap the other calls; inactive = above that. The full list was thinned out, with actives kept by preference. Some structures have more than one record in an assay (separate samples or runs), and their calls can disagree.
# Test: T. gondii ME49Luc in HeLa cells, luciferase assay, 72 h, no IFN-y (AID 1259421)
# Details: stronger effect = lower value, concentration not given here
row,Structure (SMILES),"activity change, negative = inhibition"
1,CC(=O)OCC(=O)[C@H]1CCC2C3CCC4=CC(=O)CC[C@]4(C)C3CC[C@@]21C (stereo not given in full),0.487% (inactive)
2,CN(C)Cc1c(C(=O)NCCOc2ccc(C(=O)NO)cc2)oc2ccccc12,-78.9% (active)
3,CC[C@@]1(O)C(=O)OCc2c1cc1n(c2=O)Cc2cc3c([N+](=O)[O-])cccc3nc2-1,-85.8% (active)
4,N[C@@H]1c2cccnc2[C@H](OC(=O)N2CCC(n3c(=O)[nH]c4ncccc43)CC2)CC[C@H]1c1cccc(F)c1F,-1.69% (inactive)
5,COc1ccc(C(=O)/C=C/c2ccccc2)cc1,157% (inactive)
6,CC12CCC(C(=O)N(CCCCN3CCN(c4ccccn4)CC3)C1=O)C2(C)C (stereo not given),-4.45% (inactive)
7,COc1cc2ncn(-c3cc(OCc4ccccc4C(F)(F)F)c(C(N)=O)s3)c2cc1OC,-75.1% (active)
8,NC(=O)c1cnc(N[C@@H]2CCCC[C@@H]2N)nc1Nc1cccc(-n2nccn2)c1,-82.6% (active) and -7.89% (inactive)
9,C=CC(=O)Nc1cccc(Nc2nc(Nc3ccc(OCCOC)cc3)ncc2F)c1,-10% (inactive)
10,COc1cccc2cc(-c3nc(C4CCC(C(=O)O)CC4)n4ncnc(N)c34)[nH]c12 (stereo not given),-19.8% (inactive)
11,CNC(=O)c1c(F)cccc1Nc1nc(Nc2cc3c(cc2OC)CCN3C(=O)CN(C)C)nc2[nH]ccc12,-10.7% (inactive)
12,CC1=C(CC(=O)O)c2cc(F)ccc2/C1=C\c1ccc(S(C)=O)cc1 (stereo not given),13.1% (inactive) and -5% (inactive)
13,c1ccc(COCCCc2cnc[nH]2)cc1,-41.7% (inactive) and 17.9% (inactive)
14,CC1(C)CC[C@]2(C(=O)O)CC[C@]3(C)C(=CCC4[C@@]5(C)CC[C@H](O)[C@@](C)(CO)C5CC[C@]43C)C2C1 (stereo not given in full),4.93% (inactive)
15,CN1C[C@H]2C[C@@H]1CN2c1cc2c(cc1F)c(=O)c(C(=O)O)cn2C1CC1,7.36% (inactive)
16,O=C1NC(O)CCN1[C@@H]1O[C@H](CO)[C@@H](O)[C@H]1O (stereo not given in full),-5.72% (inactive)
17,CC(C)(C)C(=O)OCOP(=O)(COCCn1cnc2c(N)ncnc21)OCOC(=O)C(C)(C)C,-84.5% (active) and -86.9% (active)
18,O=c1cc(N2CCNCC2)oc2c(-c3ccccc3)cccc12,-75.1% (active) and -94.2% (active)
19,CC1=C(SCCO)C(=O)c2ccccc2C1=O,29.8% (inactive)
20,CC(=O)O[C@@]12CO[C@@H]1C[C@H](O)[C@@]1(C)C(=O)[C@H](O)C3=C(C)[C@@H](OC(=O)[C@H](O)[C@@H](NC(=O)OC(C)(C)C)c4ccccc4)C[C@@](O)([C@@H](OC(=O)c4ccccc4)C12)C3(C)C (stereo not given in full),-80.2% (active)
21,Cc1noc(-c2ccc(CSCCC(=O)O)cc2)c1NC(=O)OC(C)c1ccccc1Cl (stereo not given),13.3% (inactive)
22,COc1ccc(C(C#N)C(C)C)cc1OC (stereo not given),21.3% (inactive)
23,CC(C)OC(=O)[C@H](C)N[P@@](=O)(OC[C@H]1O[C@@H](n2ccc(=O)[nH]c2=O)[C@](C)(F)[C@@H]1O)Oc1ccccc1,5.02% (inactive) and 18.5% (inactive)
24,C[C@H](/C=C/[C@H](C)C(C)(C)O)[C@H]1CC[C@H]2/C(=C/C=C3C[C@@H](O)C[C@H](O)C3)CCC[C@]12C,20.9% (inactive)

row,Structure (SMILES),"activity change, negative = inhibition"
1,CC(C)CC(NC(=O)OCC1c2ccccc2-c2ccccc21)C(=O)O (stereo not given),-4.74% (inactive)
2,CN1CCN(C2=Nc3cc(F)ccc3Cc3ccccc32)CC1,-3.95% (inactive)
3,CC(C)CCNc1ncccc1C(=O)N1CCN(Cc2ccccc2)CC1,7.68% (inactive)
4,CC[C@@H]1C(=O)N(C)c2cnc(Nc3ccc(C(=O)NC4CCC(N5CCN(CC6CC6)CC5)CC4)cc3OC)nc2N1C(C)C (stereo not given in full),-84.3% (active)
5,N#CC(C#N)Cc1ccc(O)cc1,0.596% (inactive)
6,CCC1(c2ncc[nH]2)Cc2ccccc2O1 (stereo not given),15% (inactive) and -0.683% (inactive)
7,C=C1CC[C@H](O)C/C1=C/C=C1\CCC[C@]2(C)[C@@H]([C@H](C)CC[C@@H](O)C(C)(C)O)CC[C@@H]12,1.97% (inactive)
8,CO[C@@H]1[C@@H](O[C@@H]2O[C@H](C)[C@@H](O[C@H]3C[C@@](C)(OC(=O)CC(C)C)[C@@H](O)[C@H](C)O3)[C@H](N(C)C)[C@H]2O)[C@@H](CC=O)C[C@@H](C)[C@@H](O)/C=C/C=C/C[C@@H](C)OC(=O)C[C@H]1OC(C)=O,-10.6% (inactive)
9,CN(C)[C@@H](CCOc1cccc2ccccc12)c1ccccc1,16.9% (inactive)
10,CNC(=O)c1ccc(-c2cnc3ncc(Cc4ccc5ncccc5c4)n3n2)cc1F,-3.07% (inactive)
11,CCCCCCc1ccc(O)cc1O,10.9% (inactive)
12,O=C(Nc1ccccc1)NC1CC(C(=O)O)Nc2cc(Cl)cc(Cl)c21 (stereo not given),13% (inactive)
13,c1cncc(CN2CCC(n3ncc4c(N5CCOCC5)nc(-c5ccc6[nH]ccc6c5)nc43)CC2)c1,-77.6% (active)
14,OCc1cc2ncnc(Nc3ccc(O)c(Br)c3)c2cc1CO,-79.3% (active)
15,CCCC(=O)Nc1cccc(NC(=O)c2ccccc2Br)c1,17.4% (inactive)
16,C#C[C@]1(O)CC[C@H]2[C@@H]3CCC4=CC(=O)CC[C@@H]4[C@H]3CC[C@@]21CC,-67.7% (inactive)
17,CCCCNCC1COc2ccccc2O1 (stereo not given),0.699% (inactive)
18,CO[C@H]1C=CO[C@@]2(C)Oc3c(C)c(O)c4c(O)c(c5c(nc6cc(C)ccn65)c4c3C2=O)NC(=O)/C(C)=C\C=C[C@H](C)[C@H](O)[C@@H](C)[C@@H](O)[C@@H](C)[C@H](OC(C)=O)[C@@H]1C,-17.3% (inactive)
19,C=CC(=O)N1CCCCC1,4.09% (inactive)
20,COc1cc2c(cc1OC)CN(CCc1ccc(NC(=O)c3cc(OC)c(OC)cc3NC(=O)c3cnc4ccccc4c3)cc1)CC2,1.38% (inactive)
21,COc1ccc(/C=C/C(=O)c2ccc(O)cc2O)cc1,82.9% (inactive)
22,Cc1cccc(-c2[nH]ncc2-c2ccc3ncccc3n2)n1,-16% (inactive)
23,O=C1C(c2c(O)[nH]c3ccccc23)=Nc2ccccc21,-5.14% (inactive)
24,N[C@@H](CCC(=O)N[C@@H](CS[NH2+][O-])C(=O)NCC(=O)O)C(=O)O,15.6% (inactive)

row,Structure (SMILES),"activity change, negative = inhibition"
1,O=c1cc[nH]c2cc(Cl)ccc12,10.2% (inactive)
2,Cc1ccc(C(=O)c2cc(O)c(O)c([N+](=O)[O-])c2)cc1,-80% (active) and 2.13% (inactive)
3,C[C@@H]1CC[C@@]2(OC1)O[C@H]1C[C@H]3[C@@H]4CC=C5C[C@@H](O)CC[C@]5(C)[C@H]4CC[C@]3(C)[C@H]1[C@@H]2C,6.17% (inactive)
4,Cc1oncc1C(=O)Nc1ccc(C(F)(F)F)cc1,165% (inactive) and 187% (inactive)
5,COc1ccc(-c2coc3cc(O)ccc3c2=O)c(O)c1O,2.93% (inactive)
6,CSCC1CN(/N=C/c2ccc([N+](=O)[O-])o2)C(=O)O1 (stereo not given),3.31% (inactive)
7,COc1ccc([C@H]2COc3c(ccc(O)c3OC)C2)c(OC)c1O,8.53% (inactive)
8,CNC(=O)C1OC(n2cnc3c(NCc4cccc(I)c4)nc(Cl)nc32)C(O)C1O (stereo not given),-2.06% (inactive)
9,CC1(C)S[C@H]2[C@@H](NC(=O)[C@@H](NC(=O)N3CCN(S(C)(=O)=O)C3=O)c3ccccc3)C(=O)N2[C@@H]1C(=O)O,5.45% (inactive)
10,Oc1c(Cl)cc(Cl)c(Cl)c1Cc1c(O)c(Cl)cc(Cl)c1Cl,-88.2% (active) and -95.3% (active)
11,C=CC(=O)Nc1cccc(Oc2nc(Nc3ccc(N4CCN(C)CC4)cc3)ncc2Cl)c1,-59.1% (inactive)
12,CO[C@H]1/C=C\C=C(/C)C(=O)NC2=CC(=O)C(NCCN(C)C)=C(C[C@@H](C)C[C@H](OC)[C@H](O)[C@@H](C)/C=C(\C)[C@@H]1OC(N)=O)C2=O,-69.9% (inactive) and -80.4% (active)
13,COc1cc(N2CCC(N(C)C)CC2)ccc1Nc1ncc(Cl)c(Nc2ccccc2P(C)(C)=O)n1,-60.2% (inactive)
14,CC(C)(C(=O)O)c1ccc(C(O)CCCN2CCC(C(O)(c3ccccc3)c3ccccc3)CC2)cc1 (stereo not given),4.73% (inactive) and 3.69% (inactive)
15,CCOC(=O)NCC(Cc1ccc(OCCc2nc(-c3ccccc3)oc2C)cc1)N/C(C)=C/C(=O)c1ccc(C(F)(F)F)cc1 (stereo not given),-49.9% (inactive)
16,CN(C)C(=O)c1ccc(S(=O)(=O)c2ccc(NC(=O)C(C)(O)C(F)(F)F)c(Cl)c2)cc1 (stereo not given),-6.06% (inactive)
17,CCCCc1oc2ccccc2c1C(=O)c1cc(I)c(OCCN(CC)CC)c(I)c1,-58.9% (inactive)
18,CCC(C)[C@H]1O[C@]2(C=C[C@@H]1C)C[C@@H]1C[C@@H](C/C=C(\C)[C@@H](OC3C[C@H](OC)C(O[C@H]4C[C@H](OC)[C@@H](NC(C)=O)[C@H](C)O4)[C@H](C)O3)[C@@H](C)/C=C/C=C3\CO[C@@H]4[C@H](O)C(C)=C[C@@H](C(=O)O1)[C@]34O)O2 (stereo not given in full),-6.74% (inactive)
19,CC[C@H](CO)Nc1nc(Nc2cccc(-c3ccccn3)c2)c2ncn(C(C)C)c2n1,-72.2% (active)
20,NC(N)=NCCNS(=O)(=O)c1cccc2cnccc12,0.419% (inactive) and 15.9% (inactive)
21,CC(=O)[C@]1(O)Cc2c(O)c3c(c(O)c2[C@@H](O[C@H]2C[C@H](N)[C@H](O)[C@H](C)O2)C1)C(=O)c1ccccc1C3=O,-72.5% (active) and -66% (inactive) and -71.5% (active)
22,N#C/C(=C1/SCC(c2ccccc2Cl)S1)n1ccnc1 (stereo not given),12.5% (inactive)
